Assay [1] in a line: ATG_Sox_CIS: Attagene CIS-FACTORIAL HepG2 Assay for human SRY-box transcription factor (SOX) (AID 2282960). As to conditions: HepG2 Attagene cis-factorial SOX reporter, mRNA; actives raise or lower the signal. In outline:
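Cells were transfected with reporter constructs under cis-regulatory promoters, then exposed to chemicals for 24 h. Reporter transcripts were quantified by fluorescence after RT-PCR and capillary electrophoresis; activity was fitted in both directions against DMSO.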

Assay [2] has as its target Transcription factor Sp1 (Homo sapiens) (UniProt P08047). In words: ATG_Sp1_CIS: Attagene CIS-FACTORIAL HepG2 Assay for human Specificity Protein 1 (Sp1) (AID 2282961). As to conditions: HepG2 Sp1 cis-reporter transcription, actives raise or lower the signal. An outline of the steps:
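Measures mRNA induction of an Sp1-linked reporter in HepG2 cells 24 h post-dosing. Multiplexed reporters read by RT-PCR and capillary electrophoresis; DMSO serves as negative control and baseline.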

Assay [3] is described as follows: ATG_SREBP_CIS: Attagene CIS-FACTORIAL HepG2 Assay for human Sterol Regulatory Element Binding (SREBP) (AID 2282962). As to conditions: HepG2 Attagene cis-factorial SREBP reporter, mRNA; actives raise or lower the signal. In outline: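 Readout: fluorescent reporter-transcript peaks resolved by capillary electrophoresis after RT-PCR. Cells were human HepG2 carrying transfected cis-promoter reporter constructs, dosed for 24 h. Gain or loss of signal was fitted against DMSO controls.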

The target of assay [4] is Signal transducer and activator of transcription 3 (Homo sapiens) (UniProt P40763). Description: ATG_STAT3_CIS: Attagene CIS-FACTORIAL HepG2 Assay for human Signal Transducer and Activator of Transcription 3 (STAT3) (AID 2282963). As to conditions: HepG2, Attagene cis-factorial STAT3 reporter transcription; actives raise or lower the signal. An outline of the steps:
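Uses human liver HepG2 transiently carrying cis-regulated reporter transcription units. Following 24 h dosing, reporter mRNA induction was detected by RT-PCR and capillary electrophoresis, analysed bidirectionally versus DMSO.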

Assay [5] in a line: ATG_TCF_b_cat_CIS: Attagene CIS-FACTORIAL HepG2 Assay for human T-Cell-Factor with beta-catenin (TCF/b-cat) (AID 2282965). As to conditions: HepG2 TCF/beta-catenin cis-reporter transcription, actives raise or lower the signal. An outline of the steps: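 In this cis-format system, transfected HepG2 cells report endogenous transcription factor activity. Readout after 24 h exposure is reporter transcript abundance from RT-PCR and capillary electrophoresis, analysed for gain or loss of signal versus DMSO.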

Assay [6] in a line: ATG_TAL_CIS: Attagene CIS-FACTORIAL HepG2 Assay for human TAL Basal Promoter (AID 2282966).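 Note: background control endpoint measuring basal TAL promoter reporter mRNA not a specific factor.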 As to conditions: HepG2 Attagene cis-factorial TAL promoter reporter; actives raise or lower the signal. An outline of the steps: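 HepG2, transient MRTU transfection, 24 h compound exposure; RNA → oligo(dT) RT → PCR → 6-FAM primer extension → HpaI digest → CE fluorescence. Bidirectional curve fit vs DMSO. Background-control readout.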

The nature of assay [7]: ATG_TGFb_CIS: Attagene CIS-FACTORIAL HepG2 Assay for human Transforming Growth Factor (TGF) (AID 2282967). As to conditions: HepG2 Attagene CIS TGFb reporter, mRNA transcription; actives raise or lower the signal. In outline: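 Readout: fluorescently labeled reporter cDNA fragments resolved by capillary electrophoresis after RT-PCR. Transfected HepG2 cells dosed for 24 h; endogenous TF activity at TGFB1-linked cis element; gain or loss fitted relative to DMSO.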

The nature of assay [8]: ATG_VDRE_CIS: Attagene CIS-FACTORIAL HepG2 Assay for human Vitamin D Receptor Element (VDRE) (AID 2282968). As to conditions: HepG2 VDRE cis-reporter transcription, actives raise or lower the signal. In outline: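 Transfected HepG2 reporter cells, chemical treatment 24 h. RNA isolated, cDNA amplified with reporter-specific primers, products analysed by capillary electrophoresis. Endpoint fitted in both directions versus DMSO.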

Assay [9] concerns the target X-box-binding protein 1 (Homo sapiens) (UniProt P17861). In words: ATG_Xbp1_CIS: Attagene CIS-FACTORIAL HepG2 Assay for human X-box Binding Protein 1 (XBP1) (AID 2282972). As to conditions: HepG2 XBP1 cis-element reporter, Attagene multiplex; actives raise or lower the signal. An outline of the steps: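 Read-out: fluorescent reporter mRNA fragments resolved by capillary electrophoresis after RT-PCR. Human HepG2 liver cells carried transfected cis-promoter reporter units and were exposed to chemicals for 24 hours. Gain or loss of signal fitted relative to DMSO baseline.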

Assay [10] can be described thus: ATG_GAL4_TRANS: Attagene TRANS-FACTORIAL HepG2 Assay for GAL4 (Internal Marker) (AID 2282976; active = hit-call score of the fitted dose curve at least 0.9, where 1 is the maximum). As to conditions: HepG2 Attagene TRANS GAL4 internal marker reporter. An outline of the steps: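 RT-PCR/capillary electrophoresis readout of reporter mRNA. HepG2, transient MRTU transfection (GAL4-UAS reporters), 24 h compound exposure. Background-control endpoint, positive direction vs DMSO baseline.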

The target of assay [11] is Glucocorticoid receptor (Homo sapiens) (UniProt P04150). In words: ATG_GR_TRANS: Attagene TRANS-FACTORIAL HepG2 Assay for human Glucocorticoid Receptor (GR) (AID 2282978; active = hit-call score of the fitted dose curve at least 0.9, where 1 is the maximum;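 note: activators score as hits since higher reporter transcript over DMSO is fitted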). As to conditions: HepG2 Attagene TRANS GR reporter, mRNA transcription. An outline of the steps:
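Multiplexed TRANS reporter system, HepG2; 24 h exposure; RNA → oligo(dT) RT → reporter-specific PCR → 6-FAM primer extension → HpaI cut → CE fluorescence. Gain-of-signal vs DMSO.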

Assay [12] can be described thus: ATG_TA_CIS: Attagene CIS-FACTORIAL HepG2 Assay for human TA Basal Promoter (AID 2282964). As to conditions: HepG2 Attagene CIS-factorial TA basal promoter reporter; actives raise or lower the signal. An outline of the steps:
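Transfected HepG2, 24 h compound exposure; RNA → RT-PCR → FAM primer extension → HpaI cut → CE fluorescence. Gain/loss-of-signal fitted against DMSO negative control. Background-control readout.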

In assay [13] the target is Estrogen receptor (Homo sapiens) (UniProt P03372). Description: ATG_ERa_TRANS: Attagene TRANS-FACTORIAL HepG2 Assay for human Estrogen Receptor alpha (ERa) (AID 2282970; active = hit-call score of the fitted dose curve at least 0.9, where 1 is the maximum). As to conditions: HepG2 Attagene TRANS ERa GAL4 reporter, mRNA. In outline:
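Reporter mRNA induction after 24 hours, detected by fluorescent RT-PCR and capillary electrophoresis, gives the read-out. Cells are HepG2 transiently transfected with GAL4-UAS reporter transcription units responding to chimeric NR-Gal4. Activity is taken as gain of signal over DMSO baseline.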

Assay [14] is described as follows: ATG_M_19_TRANS: Attagene TRANS-FACTORIAL HepG2 Assay for M19 Transcription Factor (Internal Marker) (AID 2282974; active = hit-call score of the fitted dose curve at least 0.9, where 1 is the maximum). As to conditions: HepG2 Attagene TRANS-FACTORIAL M19 internal marker reporter. An outline of the steps:
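After transfection of HepG2 with GAL4-UAS-driven reporter constructs, cells are dosed for 24 h. Total RNA is reverse-transcribed, reporter sequences PCR-amplified and labelled, then HpaI-digested and sized by capillary electrophoresis.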

Assay [15] concerns the target Oxysterols receptor LXR-beta (Homo sapiens) (UniProt P55055). Description: ATG_LXRb_TRANS: Attagene TRANS-FACTORIAL HepG2 Assay for human Liver X Receptor beta (LXRb) (AID 2282981; active = hit-call score of the fitted dose curve at least 0.9, where 1 is the maximum). As to conditions: HepG2 Attagene TRANS GAL4-LXRb reporter, mRNA. An outline of the steps:
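Liver-derived HepG2 cells transfected with Gal4-responsive reporters were dosed for 24 h. Activation was scored as rise in reporter mRNA, by RT-PCR and capillary electrophoresis, above DMSO baseline.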

The target in assay [16] is Androgen receptor (Homo sapiens) (UniProt P10275). Description: ATG_AR_TRANS: Attagene TRANS-FACTORIAL HepG2 Assay for human Androgen Receptor (AR) (AID 2282973; active = hit-call score of the fitted dose curve at least 0.9, where 1 is the maximum). As to conditions: HepG2 Attagene TRANS-FACTORIAL AR reporter transcription. In outline:
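Readout is reporter transcript abundance, quantified by fluorescent RT-PCR products separated on capillary electrophoresis. Human HepG2 liver cells carried transiently transfected NR-Gal4 chimera plus GAL4-UAS reporter constructs and were dosed for 24 h; activity scored upward versus DMSO.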

Assay [17] addresses Nuclear receptor subfamily 1 group I member 3 (Homo sapiens) (UniProt Q14994). Description: ATG_CAR_TRANS: Attagene TRANS-FACTORIAL HepG2 Assay for human Constitutive Androstane Receptor (CAR) (AID 2282969; active = hit-call score of the fitted dose curve at least 0.9, where 1 is the maximum;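 note: activators raise reporter mRNA above DMSO so AC50 marks induction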). As to conditions: HepG2 Attagene TRANS-FACTORIAL CAR reporter. In outline:
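Steps: transient transfection of HepG2 with multiple GAL4-UAS reporter units; 24 h compound incubation; RNA isolation, RT-PCR, 6-FAM primer extension, HpaI digest; capillary electrophoresis. Gain-of-signal relative to DMSO negative control.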

For assay [18], the target named is Oxysterols receptor LXR-alpha (Homo sapiens) (UniProt Q13133). Description: ATG_LXRa_TRANS: Attagene TRANS-FACTORIAL HepG2 Assay for human Liver X Receptor alpha (LXRa) (AID 2282980; active = hit-call score of the fitted dose curve at least 0.9, where 1 is the maximum). As to conditions: HepG2 Attagene TRANS reporter, LXRa transactivation. In outline:
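Read-out: reporter transcript levels by RT-PCR plus capillary electrophoresis, fluorescence intensity. Transiently transfected HepG2, exogenous NR-GAL4 chimera, GAL4-UAS reporters; 24 h compound exposure. Activity = increase over DMSO negative control.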

Data on six compounds can be found in PubChem BioAssay (EPA / NIEHS).

Inconclusive results are not listed. The source made the active and inactive calls. Rule for the calls, unless noted: active = hit-call score of the fitted dose curve at least 0.9, where 1 is the maximum; inactive = score below 0.9.

Chain of Signal transducer and activator of transcription 3 (Homo sapiens) (P40763 whole entry, looked up): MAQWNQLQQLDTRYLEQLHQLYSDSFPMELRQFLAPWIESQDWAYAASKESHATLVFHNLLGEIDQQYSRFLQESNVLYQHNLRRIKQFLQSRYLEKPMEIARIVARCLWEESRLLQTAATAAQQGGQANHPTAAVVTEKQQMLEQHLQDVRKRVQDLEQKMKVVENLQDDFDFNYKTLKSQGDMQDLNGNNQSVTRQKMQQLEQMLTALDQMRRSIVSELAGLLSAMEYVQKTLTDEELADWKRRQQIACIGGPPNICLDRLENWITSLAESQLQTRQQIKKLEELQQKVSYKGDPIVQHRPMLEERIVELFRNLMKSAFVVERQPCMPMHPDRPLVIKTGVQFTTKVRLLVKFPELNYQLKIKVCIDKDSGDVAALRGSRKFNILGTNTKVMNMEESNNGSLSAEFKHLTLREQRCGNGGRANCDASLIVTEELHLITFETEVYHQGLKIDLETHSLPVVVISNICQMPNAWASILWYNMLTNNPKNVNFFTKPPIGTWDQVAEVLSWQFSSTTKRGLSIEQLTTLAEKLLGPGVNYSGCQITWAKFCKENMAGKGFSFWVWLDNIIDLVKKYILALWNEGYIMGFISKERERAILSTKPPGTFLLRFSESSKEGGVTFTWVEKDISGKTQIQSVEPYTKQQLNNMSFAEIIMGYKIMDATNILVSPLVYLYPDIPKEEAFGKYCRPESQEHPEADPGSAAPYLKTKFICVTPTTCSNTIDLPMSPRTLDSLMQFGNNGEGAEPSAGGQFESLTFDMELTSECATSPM
Chain of X-box-binding protein 1 (Homo sapiens) (P17861 whole entry, looked up, the tested form may be a part): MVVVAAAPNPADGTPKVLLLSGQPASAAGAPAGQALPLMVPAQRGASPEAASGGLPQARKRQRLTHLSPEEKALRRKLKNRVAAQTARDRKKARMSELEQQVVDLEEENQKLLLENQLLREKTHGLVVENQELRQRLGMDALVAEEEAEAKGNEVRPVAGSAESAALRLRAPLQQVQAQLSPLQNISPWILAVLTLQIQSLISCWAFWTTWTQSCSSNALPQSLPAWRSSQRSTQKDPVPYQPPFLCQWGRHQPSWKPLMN
Chain of Transcription factor Sp1 (Homo sapiens) (P08047 whole entry, looked up): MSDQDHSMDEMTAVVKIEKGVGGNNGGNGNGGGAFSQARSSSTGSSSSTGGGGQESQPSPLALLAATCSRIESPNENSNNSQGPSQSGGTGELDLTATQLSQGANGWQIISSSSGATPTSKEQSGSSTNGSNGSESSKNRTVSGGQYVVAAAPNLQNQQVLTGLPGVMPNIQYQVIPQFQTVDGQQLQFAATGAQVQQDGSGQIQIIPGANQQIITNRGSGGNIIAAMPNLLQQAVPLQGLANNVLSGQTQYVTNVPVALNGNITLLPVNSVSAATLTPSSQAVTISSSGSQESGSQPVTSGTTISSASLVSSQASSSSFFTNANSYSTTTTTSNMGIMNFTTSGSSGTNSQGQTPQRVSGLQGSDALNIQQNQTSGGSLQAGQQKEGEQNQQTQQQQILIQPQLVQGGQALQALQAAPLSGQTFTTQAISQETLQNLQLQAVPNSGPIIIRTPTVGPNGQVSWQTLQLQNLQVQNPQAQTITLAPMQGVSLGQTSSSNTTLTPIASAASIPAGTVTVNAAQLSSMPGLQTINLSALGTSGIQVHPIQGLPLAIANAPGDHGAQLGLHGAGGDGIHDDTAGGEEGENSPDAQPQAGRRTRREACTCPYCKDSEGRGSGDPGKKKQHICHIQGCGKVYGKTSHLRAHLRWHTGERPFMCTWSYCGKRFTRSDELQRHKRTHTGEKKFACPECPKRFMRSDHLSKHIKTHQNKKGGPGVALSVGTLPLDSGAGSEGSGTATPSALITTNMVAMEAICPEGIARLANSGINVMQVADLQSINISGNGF
Chain of Glucocorticoid receptor (Homo sapiens) (P04150 whole entry, looked up): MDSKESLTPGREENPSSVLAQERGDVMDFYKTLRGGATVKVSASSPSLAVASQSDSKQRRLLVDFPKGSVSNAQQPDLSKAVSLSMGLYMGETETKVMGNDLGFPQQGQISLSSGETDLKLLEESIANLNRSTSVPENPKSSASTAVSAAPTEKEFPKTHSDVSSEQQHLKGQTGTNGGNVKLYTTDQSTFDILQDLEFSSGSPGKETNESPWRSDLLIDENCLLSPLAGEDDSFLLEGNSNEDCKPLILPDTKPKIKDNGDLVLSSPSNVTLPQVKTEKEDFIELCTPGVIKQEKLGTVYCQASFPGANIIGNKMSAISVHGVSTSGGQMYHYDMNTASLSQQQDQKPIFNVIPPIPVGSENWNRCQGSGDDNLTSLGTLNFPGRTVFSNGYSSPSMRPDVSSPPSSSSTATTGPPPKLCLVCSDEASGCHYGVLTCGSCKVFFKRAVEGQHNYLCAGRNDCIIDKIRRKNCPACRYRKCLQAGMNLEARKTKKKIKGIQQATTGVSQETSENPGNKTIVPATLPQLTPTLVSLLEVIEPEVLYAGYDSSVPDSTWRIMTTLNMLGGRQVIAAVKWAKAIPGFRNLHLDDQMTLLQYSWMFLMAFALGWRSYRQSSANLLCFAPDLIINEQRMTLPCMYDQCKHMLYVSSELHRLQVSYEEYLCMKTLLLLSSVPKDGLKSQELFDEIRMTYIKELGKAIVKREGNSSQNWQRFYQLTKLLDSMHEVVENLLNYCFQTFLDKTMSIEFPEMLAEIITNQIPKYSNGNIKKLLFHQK
Chain of Oxysterols receptor LXR-beta (Homo sapiens) (P55055 whole entry, looked up, the tested form may be a part): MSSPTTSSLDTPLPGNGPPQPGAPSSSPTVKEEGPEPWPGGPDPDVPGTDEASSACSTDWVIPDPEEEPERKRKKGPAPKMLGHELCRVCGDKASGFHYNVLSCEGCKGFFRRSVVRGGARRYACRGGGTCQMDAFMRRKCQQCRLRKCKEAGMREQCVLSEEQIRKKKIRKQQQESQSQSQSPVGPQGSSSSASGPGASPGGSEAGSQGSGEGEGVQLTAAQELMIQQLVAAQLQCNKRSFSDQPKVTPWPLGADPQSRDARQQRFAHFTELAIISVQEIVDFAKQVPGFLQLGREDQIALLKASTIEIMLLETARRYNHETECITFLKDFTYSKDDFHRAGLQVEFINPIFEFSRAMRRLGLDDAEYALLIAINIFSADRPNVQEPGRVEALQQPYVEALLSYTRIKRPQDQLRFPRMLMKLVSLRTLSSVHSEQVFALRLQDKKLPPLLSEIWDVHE
Chain of Estrogen receptor (Homo sapiens) (P03372 whole entry, looked up, the tested form may be a part): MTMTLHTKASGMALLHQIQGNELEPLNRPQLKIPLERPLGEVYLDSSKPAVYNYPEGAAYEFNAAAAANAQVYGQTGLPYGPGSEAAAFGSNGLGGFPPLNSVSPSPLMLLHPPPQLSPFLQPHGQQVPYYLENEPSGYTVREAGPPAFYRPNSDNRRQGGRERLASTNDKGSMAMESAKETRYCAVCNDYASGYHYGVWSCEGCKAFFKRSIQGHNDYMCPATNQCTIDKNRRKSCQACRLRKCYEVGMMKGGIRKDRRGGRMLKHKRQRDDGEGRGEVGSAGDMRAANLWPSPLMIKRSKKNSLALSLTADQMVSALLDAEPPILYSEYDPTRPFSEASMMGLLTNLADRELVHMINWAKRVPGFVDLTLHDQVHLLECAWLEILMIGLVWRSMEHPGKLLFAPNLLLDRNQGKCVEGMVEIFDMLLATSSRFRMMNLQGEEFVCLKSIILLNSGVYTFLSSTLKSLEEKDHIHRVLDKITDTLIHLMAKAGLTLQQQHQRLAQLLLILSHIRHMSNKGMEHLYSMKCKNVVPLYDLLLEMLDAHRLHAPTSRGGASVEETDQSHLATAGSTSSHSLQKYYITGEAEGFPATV
Chain of Oxysterols receptor LXR-alpha (Homo sapiens) (Q13133 whole entry, looked up, the tested form may be a part): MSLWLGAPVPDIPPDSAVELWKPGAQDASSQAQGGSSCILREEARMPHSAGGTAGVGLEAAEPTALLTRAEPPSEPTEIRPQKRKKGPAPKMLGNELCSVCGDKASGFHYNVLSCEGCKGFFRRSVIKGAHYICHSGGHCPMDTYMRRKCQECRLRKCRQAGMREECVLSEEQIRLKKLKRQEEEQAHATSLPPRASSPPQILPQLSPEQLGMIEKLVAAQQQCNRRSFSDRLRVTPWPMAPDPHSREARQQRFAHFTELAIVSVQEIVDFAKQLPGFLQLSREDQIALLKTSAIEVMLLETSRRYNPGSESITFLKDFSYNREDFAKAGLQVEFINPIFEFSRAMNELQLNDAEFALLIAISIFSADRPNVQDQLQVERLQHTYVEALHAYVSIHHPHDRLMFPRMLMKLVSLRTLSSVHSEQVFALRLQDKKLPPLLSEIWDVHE
Chain of Nuclear receptor subfamily 1 group I member 3 (Homo sapiens) (Q14994 whole entry, looked up, the tested form may be a part): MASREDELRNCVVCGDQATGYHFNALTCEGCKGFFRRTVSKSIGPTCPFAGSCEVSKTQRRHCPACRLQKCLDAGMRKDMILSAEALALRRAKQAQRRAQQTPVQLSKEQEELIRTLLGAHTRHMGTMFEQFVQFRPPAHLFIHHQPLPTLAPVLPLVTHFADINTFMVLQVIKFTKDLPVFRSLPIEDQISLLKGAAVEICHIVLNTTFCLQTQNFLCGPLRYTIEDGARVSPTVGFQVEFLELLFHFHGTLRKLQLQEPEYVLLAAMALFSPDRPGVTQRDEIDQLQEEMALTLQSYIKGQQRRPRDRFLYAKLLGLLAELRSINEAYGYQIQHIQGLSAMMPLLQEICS

As to `Clc1nc(Cl)nc(Cl)n1`, the outcome in assay [1], in assay [2], in assay [3], in assay [4], in assay [5] and in assay [6] was inactive. The outcome in assay [7], in [8], in [9], in [10] and in assay [11] was inactive.
Regarding `Nc1cccc2ccccc12`, the compound was called inactive in assay [1], in assay [2], in assay [4], in assay [12], in assay [5] and in assay [6]. Further, the result in assay [7], in assay [13], in assay [9], in assay [14] and in assay [15] was inactive. The half-maximal activity concentration (AC50) in [3] was 170 µM (active).
As for `Cc1cc(=O)[nH]o1`, the result in assay [1], in assay [2], in [3], in [4], in assay [5] and in assay [6] was inactive. For the same compound, the compound was called inactive in [7], in assay [9], in assay [16], in assay [10], in assay [11] and in assay [15].
Consider `Nc1ncc([N+](=O)[O-])s1`, for which the call in assay [1], in [2], in [3], in [4], in assay [5] and in [6] was inactive. Besides, the compound was called inactive in assay [7], in assay [8], in assay [9], in assay [14], in [10] and in assay [11]. For the same compound, in assay [15], the compound was called inactive.
Consider `COC(=O)c1sccc1S(=O)(=O)NC(=O)Nc1nc(C)nc(OC)n1`, for which the outcome in [1], in assay [2], in assay [3], in assay [4], in [5] and in [6] was inactive. For the same compound, the result in [7], in assay [8], in assay [17], in [13], in assay [9] and in assay [14] was inactive. In addition, the call in assay [11], in assay [18] and in [15] was inactive.
Consider `CCCCCCCCCl`, for which the call in assay [1], in [2], in assay [3], in assay [4], in assay [5] and in assay [6] was inactive. The compound was classed as inactive in assay [7], in [8], in assay [9] and in [18].
